Compound activity deposited in PubChem BioAssay by National Center for Advancing Translational Sciences (NCATS).
NPSR antag – blocks cAMP signaling of the human neuropeptide S receptor; 220,000 compounds, 1% hits; Potency, µM (top dose mostly 38.3 µM), without a hit: top-dose activity change, negative = inhibition, actives largely listed as inhibitors; Q6W5P4; CHO-NPSR cells, cAMP TR-FRET, antagonist mode; also: nearly all actives have a fitted effect of over 50% in size
Target sequence (Q6W5P4 whole entry, looked up): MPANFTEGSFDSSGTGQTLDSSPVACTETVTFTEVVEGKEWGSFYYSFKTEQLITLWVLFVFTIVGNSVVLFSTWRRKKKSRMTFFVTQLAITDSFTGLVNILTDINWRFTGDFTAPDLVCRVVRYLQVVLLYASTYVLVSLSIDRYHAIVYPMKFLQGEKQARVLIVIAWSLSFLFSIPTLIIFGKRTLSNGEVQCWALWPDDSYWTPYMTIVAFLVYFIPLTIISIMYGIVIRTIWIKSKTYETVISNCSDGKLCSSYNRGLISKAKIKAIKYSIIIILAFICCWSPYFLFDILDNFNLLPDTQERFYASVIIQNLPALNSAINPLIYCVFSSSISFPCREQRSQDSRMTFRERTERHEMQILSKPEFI
IMPase Li cell – membrane-permeable IMPase blocker, potentiated with lithium; 210,000 compounds, 0.35% hits; Potency, µM (top dose mostly 59.4 µM), for the others: top-dose activity, negative = IMPase inhibition, usual class: inhibitors; CHO-M1 cells, IP1 TR-FRET (IP-One), carbachol + lithium;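 also: IP1 builds up when IMPase is blocked and the TR-FRET signal falls; plate controls were basal vehicle for no effect and high inhibitor control for full effect; nearly all actives have a fitted effect of over 50% in size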
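IP1 accumulation measured by competitive TR-FRET in lysed CHO-M1 cells after 30 min compound exposure at 37C, with a small lithium addition to potentiate weak responses. Hill-equation AC50 from ratio and donor-channel data.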
ERK EGF inh – inhibitors of EGF-stimulated ERK signaling pathway | HEK293-V1b, EGF-stimulated phospho-ERK AlphaScreen | Potency, µM (series often up to 11.5 µM), for the others: top-dose activity change, negative = inhibition, most hits filed as inhibitors | 130,000 compounds, 0.41% hits | AID 1454;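 also: plate controls were stimulated vehicle wells for no effect and unstimulated vehicle basal for full effect; nearly all actives have a fitted effect of over 55% in size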
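Compounds are titrated over HEK293-V1b cells kept overnight in 1% FBS. After 30 min at 37C, EGF (25 nM final) triggers ERK phosphorylation for 5 min, measured by AlphaScreen in lysates.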
An asterisk follows results filed as active; ? = inconclusive; . = no result given; [ ] = dose if it differs, or a comment. The full list was thinned out, with hits kept by preference. Calls follow the shape of the dose curve; as a rule, active = well fitted curve in the direction sought with a large enough effect; inconclusive = small, poorly fitted or top-dose-only effect, or another doubt; inactive = no such curve, though single readings can be large; an effect the other way counts as inactive or inconclusive. Unless noted, % is scaled to controls: 0 for no effect and ±100 for the full control effect; potency is read from the fitted curve at half-maximal effect.

SMILES	NPSR antag	IMPase Li cell	ERK EGF inh
CCC(/C=C1\Sc2ccc(OC)cc2N1CCO)=C\c1sc2ccc(OC)cc2[n+]1CCO	10µM*	56.6%	14.1µM*
CCCCNc1nc2c(S(=O)(=O)c3ccccc3)nnn2c2ccccc12	?	8.91µM*	-1.9%
N#Cc1c(N)nc(SCC(=O)NC2CCCCC2)c(C#N)c1-c1ccc(Cl)cc1	?	15.8µM*	.
O=c1c(-c2cccs2)nc2cnc(N3CCNCC3)nc2n1C1CC1	.	-1.6%	.
C=C[C@](C)(O)CCC1C(=C)CC(OC(C)=O)C2C(C)(C)CCCC12C (stereo partly drawn)	.	-6.3%	41.0%
CC1=NN(c2ccc(Cl)c(C(=O)O)c2)C(=O)/C1=C\c1ccc(-c2ccc(C(=O)O)cc2)o1	-9.3%	3.1%	-6.0%
COC(=O)CC[C@@H](C)C1CC[C@H]2[C@H]3CC[C@H]4C[C@@H]5CCC4(C)[C@@]3(O5)[C@@H](Br)[C@@H](Br)[C@@]12C (stereo partly drawn)	.	1.7%	.
COc1cccc(Cn2c(=O)c(C)nc3cnc(N(C)C)nc32)c1	.	8.4%	.
CCCCCCCCCCCCC1CO1 (stereo not drawn)	.	7.0%	.
CC(C)[C@H](NC(=O)c1ccco1)C(=O)OCC(=O)c1ccc2c(c1)NC(=O)CO2	3.0%	6.3%	-10.6%
O=S(=O)(O/N=C1\CCCc2ccccc21)c1ccccc1	6.7%[46.1 µM]	43.0%[38.3 µM]	.
CC(=O)Nc1ccc(-c2csc(Nc3ccc(Cl)cn3)n2)cc1	-7.5%	9.4%	1.0%
COc1ccc(S(=O)(=O)Nc2cc(C(C)C)c(O)cc2C)cc1	-24.1%[46.1 µM]	32.6%[38.3 µM]	.
Cc1ccc([N+](=O)[O-])cc1N=Nc1c(-c2ccc([N+](=O)[O-])cc2)[nH]n(C(N)=S)c1=O	10µM*	12.2%	?
CC(=O)Nc1ccc(S(=O)(=O)NC2=C(N3CCN(Cc4ccccc4)CC3)C(=O)c3ccccc3C2=O)cc1	-27.7%[46.1 µM]	57.7%[38.3 µM]	.
COc1ncc2nc(-c3ccccc3)c(=O)n(CCC#N)c2n1	.	-9.2%	.
Cc1ccc2[nH]c3c(=O)n(N)c(C)nc3c2c1	14.8%	13.5%	4.8%
C=CC1=C(C(=O)O)N2C(=O)C(NC(=O)/C(=N\O)c3csc(N)n3)C2SC1 (stereo not drawn)	.	14.2%	7.4%
CN(C)CC(O)Cn1c2ccc(Br)cc2c2cc(Br)ccc21 (stereo not drawn)	.	12.1%	.
CCC(C=C[C@@H]1OC(=O)C=C[C@H]1C)=C[C@H](C)CC=CC(C)=C[C@@H](C)C(=O)[C@@H](C)[C@H](O)[C@@H](C)CC(C)=CC(=O)O	.	11.4%	.
Cc1sc2ncnc(NCC3COc4ccccc4O3)c2c1C (stereo not drawn)	14.1%	13.7%	?
N=C1S/C(=C\c2ccco2)C(=O)N1c1nccs1	6.31µM*	2.1%	2.5%
O=[N+]([O-])c1ccc(N=Nc2ccc(O)cc2O)cc1	10µM*	18.9%[38.3 µM]	.
Cn1cc(CN(CCCN2CCOCC2)C(=S)Nc2cccc(Cl)c2)c2ccccc21	-20.9%	0.4%	2.2%
Clc1ccc(/C=C\c2nc(Cl)c(-c3ccc(Cl)cc3)c(Cl)n2)cc1	.	4.4%	.
SMILES	NPSR antag	IMPase Li cell	ERK EGF inh
COc1cc(/C=C(/C(=O)c2cccs2)c2nc3ccccc3[nH]2)cc(OC)c1O	12.6µM*	88.8%[38.3 µM]	.
O=c1[nH]c(SCc2c(Cl)c(Cl)c(Cl)c(Cl)c2Cl)nc(=S)[nH]1	.	8.8%	.
O=C(c1cc(-c2cccnc2)nc2ccc(Br)cc12)N1CCN(c2ncccn2)CC1	?	11.2µM*	.
CCOc1ccc(-n2c(SCc3cc(=O)oc4cc(C)ccc34)nnc2-c2cccnc2)cc1	0.3%	17.6%	-2.3%
CC(=O)Nc1ccc(/C=N/Nc2nc3ccccc3[nH]2)cc1	-15.9%	14.8%	4.6%
COc1cccc(C2C(C(=O)c3cc4cccc(OC)c4o3)=C(O)C(=O)N2c2cc(C)on2)c1OC (stereo not drawn)	6.31µM*	10µM*	.
N#Cc1cccc(CS(=O)(=O)c2nnnn2C2CCCCC2)c1	.	10.3%	-4.0%
O=S(=O)(Nc1nc2ccccc2nc1N1CCN(c2ccccc2)CC1)c1ccc(F)cc1	-24.0%	-2.7%	-3.0%
CCCC(=O)OCCNc1cc(Sc2nccn2C)c2nonc2c1[N+](=O)[O-]	10µM*	20.9%	?
COc1ccc(C2C(C(C)=O)=C(O)C(=O)N2c2nc3ccccc3s2)cc1OC (stereo not drawn)	-40.7%	?	-0.7%
COCCn1c(=O)c(-c2cn(C)c3ccccc23)nc2cnc(Oc3ccccc3)nc21	.	5.0%	?
COc1ccc(-c2nn(-c3ccccc3)cc2C(=O)n2nnc3ccccc32)cc1	10µM*	?	.
COc1ccc(-c2ccc(C(=O)O)c(=O)[nH]2)cc1	-9.0%	3.16µM*	35.2%
C[C@H](Nc1ncnc2sc3c(c12)CCC3)C(=O)O	-5.8%[46.1 µM]	-1.6%[38.3 µM]	.
O=S(=O)(c1cccc(NC(=S)N2CCN(c3cccc(Cl)c3)CC2)c1)C(F)F	?	9.1%	25.1µM*
COC(=O)c1ccc2c(=O)n3c(nc2c1)SCC(c1ccccc1)=N3	?	10µM*	.
COc1cc(NC(=O)c2cc3c(=O)n(C)c4ccccc4c3n2C)cc(OC)c1OC	-15.2%[46.1 µM]	3.55µM*	.
Cc1ccc(C(=O)Cn2c3c(sc2=N)CCCC3)cc1	.	27.9%	5.3%
O=C1ON=C(c2ccc(Cl)cc2)/C1=C/c1ccc(O)cc1	6.31µM*	16.4%	?
NCCC[C@@H](CC(=O)N[C@@H]1CCCC[C@H]1C(=O)N[C@H](CC(=O)N[C@@H](CCC(=O)O)CC(=O)O)Cc1ccccc1)NC(=O)C[C@H](CO)NC(=O)[C@@H]1CNCC[C@H]1N	.	-4.0%	-7.1%
Cc1cccc(C(=O)O)c1C[C@H]1NCC[C@H]2c3ccccc3N[C@@H]12	.	14.3%	.
COc1ccc(C(O)C2=CCCC2=O)cc1 (stereo not drawn)	.	1.7%	-16.7%
COc1cccc(CS(=O)(=O)c2nnnn2-c2ccc(F)cc2Br)c1	.	12.5%	-1.9%
c1ccc(CC2CCN(C3=Nc4cccc5cccc3c45)CC2)cc1	10µM*	28.5%[38.3 µM]	.
CC(=O)N1CCC2(CCCN(C(=O)Nc3cccc(F)c3)C2)CC1	.	3.4%	-6.4%
SMILES	NPSR antag	IMPase Li cell	ERK EGF inh
CCOC(=O)c1c(C)[nH]c(=S)c(C#N)c1-c1ccc(OC)cc1	-17.5%[46.1 µM]	4.6%[38.3 µM]	.
COc1ccc(/C=C(/C(=O)c2ccc(Cl)cc2Cl)n2cncn2)cc1	-17.6%[46.1 µM]	6.3%[38.3 µM]	.
Cc1cc2cc(CN(Cc3ccc4c(c3)OCO4)Cc3nnnn3C3CCCC3)c(=O)[nH]c2cc1C	?	19.1%[38.3 µM]	.
N=c1ccn2c(n1)OCC1C2O[C@@H](O)[C@H]1O (stereo partly drawn)	.	20.4%	-0.5%
O=C1CC(c2ccc(O[C@@H]3OC(CO)[C@@H](O)C(O)C3O)cc2)Oc2cc(O)ccc21 (stereo partly drawn)	.	3.0%	-8.2%
CCN1/C(=C/c2ccc3cc(C)ccc3[n+]2CC)Sc2ccccc21	10µM*	-19.1%	?
Cc1ccc(C)c(OCC(O)CN2CCN(CCN3C(=O)c4cccc5cccc(c45)C3=O)CC2)c1 (stereo not drawn)	10.8%	13.9%	?
